# High-throughput results deposited in PubChem BioAssay by National Center for Advancing Translational Sciences (NCATS).
# Sampled rows, rich in hits. Any-hit rate of the full collection: about 2.4%.
# D2 ag-1 – human D2 receptor agonism in beta-arrestin assay. P14416. DiscoveRx PathHunter D2 beta-arrestin, luminescence, 90 min; 100% = 57 uM dopamine signal. activation, % (concentration not given with the values). actives 0.084% (n = 360,000); in the data active = activation above about 40%; inconclusive = between about 15% and that limit
# Target sequence (P14416 whole entry, looked up): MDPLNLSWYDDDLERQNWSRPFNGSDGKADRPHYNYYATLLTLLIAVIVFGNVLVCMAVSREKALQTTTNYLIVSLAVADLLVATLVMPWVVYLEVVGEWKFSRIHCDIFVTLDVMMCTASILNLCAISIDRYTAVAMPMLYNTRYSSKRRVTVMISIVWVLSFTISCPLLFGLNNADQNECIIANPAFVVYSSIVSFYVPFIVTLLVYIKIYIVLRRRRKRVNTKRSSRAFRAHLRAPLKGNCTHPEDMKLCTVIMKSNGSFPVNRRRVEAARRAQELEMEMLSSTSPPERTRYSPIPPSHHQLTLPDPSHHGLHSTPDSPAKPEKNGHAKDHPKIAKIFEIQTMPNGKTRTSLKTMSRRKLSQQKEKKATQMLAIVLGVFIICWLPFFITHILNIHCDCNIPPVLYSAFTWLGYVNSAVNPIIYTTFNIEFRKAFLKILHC
#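 Agonist mode: compounds alone added to overnight-plated D2 PathHunter cells for 90 min at 37 C, with 57 uM final dopamine (EC100) defining full response. Beta-arrestin recruitment detected by chemiluminescent reagent, read after 1 h at ambient temperature.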
# D2 PAM-1 – positively modulates the human D2 dopamine receptor allosterically; HEK293 T-REx D2, calcium flux, EC20 dopamine potentiation; P14416; actives 0.34% (n = 340,000); AID 485347; potentiation, % at 10 µM;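 active = potentiation over 3 SD above the plate norm, cut at about 30% in these data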
#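 Calcium flux readout, no-wash dye, 1 read/s. Inducible HEK293 Trex D2 line, overnight 30 C. Compound alone 180 s (agonist flags), then EC20 dopamine, another 180 s to score potentiation.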
# D2 PAM-2 – human D2 receptor positive allosteric modulation; P14416; DiscoveRx D2 beta-arrestin cells, luminescence, 90 min; 100% = 57 uM dopamine signal; potentiation, % (test concentration not listed); actives 0.23% (n = 360,000); AID 624464; in the data active = potentiation above about 50%; inconclusive = mostly about 30% to 49%
#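 D2 cells co-treated with compound plus 50 nM dopamine (EC20) for 90 min at 37 deg C to detect potentiation. Beta-arrestin recruitment was read as enzyme-fragment luminescence after 1 h at ambient temperature. Full response was set by 57 uM dopamine.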
# D2 ag-2 – activates the human D2 dopamine receptor; P14416; HEK293 T-REx D2 cells, calcium flux agonist mode; activation, % at 2 µM; actives 0.53% (n = 340,000);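 active = activation over 3 SD above normal in the single-dose calcium agonist read, cut at about 30% in these data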
#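 Tetracycline-induced HEK293 T-REx cells with force-coupled D2 receptor, plated overnight at 30 C, loaded with no-wash calcium dye. After a 10 s baseline, compound was pin-added and calcium flux read kinetically for 180 s; calcium rises flagged agonists.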
# D2 antag – antagonists of human D2 dopamine receptor | P14416 | inhibition, % at 10 µM | HEK293 TREx D2 cells, calcium flux, dopamine EC80 | actives 2% (n = 340,000); in the data active = inhibition above about 30%; inactive = below that, where a call was filed
#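 Compounds are added to dye-loaded, induced HEK293 T-REx cells coupled to calcium release via D2; after a 3 min kinetic read an EC80 dopamine stimulus is given and fluorescence is recorded for 3 more min.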
# D3 arrestin ag – activates human D3 dopamine receptor beta-arrestin recruitment; shares compounds with D2 ag-2; DiscoveRx D3 beta-arrestin cells, luminescence, 90 min; Potency, µM (top dose mostly 76.9 µM), actives largely listed as activators; actives 4% (n = 2,300); AID 720506; note: nearly all actives have a fitted effect of over 70% in size
# D2 ag-3 – D2 receptor agonism, beta-arrestin counterscreen | shares compounds with D2 ag-2 | DiscoveRx PathHunter D2 beta-arrestin, luminescence, 90 min; response scale: percent relative to full dopamine signal | Potency, µM (highest dose often 76.9 µM), usual class: activators | actives 5.9% (n = 2,300) | AID 720507; note: nearly all actives have a fitted effect of over 70% in size
# Numbers stand for hits; 0 = inactive; ? = inconclusive; - = no result given. Unless noted, calls come from the whole dose curve; as a rule, active = well fitted activation curve with a large enough effect; inconclusive = small, poorly fitted or top-dose-only effect; inactive = flat fitted curve, though single readings scatter.
SMILES,D2 ag-1,D2 PAM-1,D2 PAM-2,D2 ag-2,D2 antag,D3 arrestin ag,D2 ag-3
Cc1ccc(OCc2cc(C(=O)N(C)Cc3nccn3C)no2)cc1C,0,0,0,0,0,-,-
O=C(NCC(c1ccco1)S(=O)(=O)c1ccc(Cl)cc1)c1ccccc1F (stereo not given),-,0,-,0,-,-,-
Cc1ccccc1C(=O)Nc1nc2c(s1)CC(C(C)(C)C)CC2 (stereo not given),-,0,-,-,-,-,-
CC(CCc1ccccc1)NC(=O)CN1CCc2ccccc2C1 (stereo not given),0,0,0,71.3,67.9,0,?
O=S(=O)(c1ccc2ccccc2c1)n1nc(-c2ccco2)nc1NCc1cccc(Cl)c1,-,0,-,0,-,-,-
CN(CC(=O)NCc1ccccc1)CC(=O)Nc1ccc(Cl)c(C(F)(F)F)c1,0,0,0,0,0,0,0
O=C(O)C1C2C=CC(C3CC23)C1C(=O)NCCc1ccccc1 (stereo not given),0,0,0,32,0,0,0
O=C(CCN1CCN(c2ccccn2)CC1)Nc1ccc(F)cc1,0,0,0,69,67,?,0
Cc1ccc2c(c1)[C@H]1[C@H](CO2)[C@H](c2ccccc2)[C@]2(C)C(=O)N(Cc3ccc(Cl)cc3)CC(=O)N12,0,0,0,0,0,0,0
C/C=C/c1cc(CN2CCN(c3ccccc3)CC2)c(O)c(OC)c1,0,0,0,-,-,0,0
Nc1ccn(CC(=O)NCCNc2ccc([N+](=O)[O-])cn2)c(=O)n1,0,0,0,0,0,0,0
NC(=O)c1nsc(C(=O)N(c2ccccc2)C(C(=O)NCc2ccc(F)cc2)c2ccc(O)cc2)c1N (stereo not given),0,0,0,0,57.0,0,0
CN1CC2=Cc3ccccc3OC23Oc2ccccc2C=C3C1,0,0,0,59,64,0,0
COc1ccc(/C=C/CN2CCCC(CCC(=O)NCc3ccc(F)c(F)c3)C2)cc1 (stereo not given),0,0,0,0,0,-,-
O=C(COc1ccc2oc(-c3ccccc3)cc(=O)c2c1)Nc1ccccc1,0,0,0,0,0,0,0
CCN1CCN(C(=O)CNC(=O)c2nn(-c3ccc(OC)cc3)c(=O)c3ccccc23)CC1,0,0,0,51,0,0,0
Cc1[nH]c2ccc(F)cc2c1CCN(Cc1cccnc1)C(=S)Nc1ccccc1,0,0,0,0,0,-,-
CC(C)(C)C(=O)Nc1ccc(F)cc1[N+](=O)[O-],0,0,0,32.3,0,?,0
OC(COCC1COc2ccccc2O1)CN1CCN(c2ccccc2)CC1 (stereo not given),?,0,0,67,60,?,?
Cc1ccc(-n2nnnc2SCC(=O)c2c(N)n(C3CC3)c(=O)[nH]c2=O)c(C)c1,0,0,0,0,0,0,0
O=C(CSc1ncccn1)Nc1cccc2ccccc12,0,0,0,0,0,0,0
COc1ccc(C2C(C(=O)Nc3cccnc3)=C(C)Nc3nc(SCc4ccccc4)nn32)cc1 (stereo not given),-,0,-,0,-,-,-
Cc1cc2c(cc1NC(=O)c1ccc(C(C)(C)C)cc1)n(C)c(=O)c(=O)n2C,-,0,-,0,-,-,-
Cc1cccc(Cn2c(=O)n(CC3CCC(C(=O)N4CCOCC4)CC3)c(=O)c3sccc32)c1 (stereo not given),-,0,-,0,-,-,-
CC(C)(C)c1ccc(S(=O)(=O)NCc2nc3cccnc3n2Cc2ccccc2Cl)cc1,-,0,-,-,-,-,-
SMILES,D2 ag-1,D2 PAM-1,D2 PAM-2,D2 ag-2,D2 antag,D3 arrestin ag,D2 ag-3
CC(=O)Nc1cc(C(=O)NCc2ccc(C)cc2)ccc1S(=O)(=O)c1ccc(Cl)cc1,-,0,-,0,-,-,-
COc1cccc(CN2CCN(C(=O)CC(C)C)CC2)c1,0,0,0,55,0,0,0
COc1cccc(C(=O)NC2CCN(CC(=O)NCc3ccccc3F)CC2)c1,0,0,0,0,0,-,-
CCN(C(=O)CSc1ncccn1)c1c(N)n(Cc2ccccc2)c(=O)[nH]c1=O,0,0,0,0,0,0,0
O=C(NCCN1CCN(c2ccccc2Cl)CC1)Nc1ccccc1,0,0,0,67.2,52.5,0,0
COc1ccccc1NC(=O)Cc1c(C(=O)O)[nH]c2ccc(Cl)cc12,-,0,-,0,-,-,-
